Many of the other results were omitted from the sample, so hits are more common in it than they were.
IDE exosite inh = displaces the probe from the exo-site of human IDE; P14735; purified IDE, FL-6b probe fluorescence polarization; hits give low values; z-score at 20 µM; 17,000 compounds, 6.3% hits; AID 1259349;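 active means z-score of -3 or lower, meaning strong loss of probe binding signal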;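 further: His-tagged human IDE residues 42-1019 made in E. coli with 30 nM FL-6b probe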
Target sequence (P14735 42-1019 limits assumed): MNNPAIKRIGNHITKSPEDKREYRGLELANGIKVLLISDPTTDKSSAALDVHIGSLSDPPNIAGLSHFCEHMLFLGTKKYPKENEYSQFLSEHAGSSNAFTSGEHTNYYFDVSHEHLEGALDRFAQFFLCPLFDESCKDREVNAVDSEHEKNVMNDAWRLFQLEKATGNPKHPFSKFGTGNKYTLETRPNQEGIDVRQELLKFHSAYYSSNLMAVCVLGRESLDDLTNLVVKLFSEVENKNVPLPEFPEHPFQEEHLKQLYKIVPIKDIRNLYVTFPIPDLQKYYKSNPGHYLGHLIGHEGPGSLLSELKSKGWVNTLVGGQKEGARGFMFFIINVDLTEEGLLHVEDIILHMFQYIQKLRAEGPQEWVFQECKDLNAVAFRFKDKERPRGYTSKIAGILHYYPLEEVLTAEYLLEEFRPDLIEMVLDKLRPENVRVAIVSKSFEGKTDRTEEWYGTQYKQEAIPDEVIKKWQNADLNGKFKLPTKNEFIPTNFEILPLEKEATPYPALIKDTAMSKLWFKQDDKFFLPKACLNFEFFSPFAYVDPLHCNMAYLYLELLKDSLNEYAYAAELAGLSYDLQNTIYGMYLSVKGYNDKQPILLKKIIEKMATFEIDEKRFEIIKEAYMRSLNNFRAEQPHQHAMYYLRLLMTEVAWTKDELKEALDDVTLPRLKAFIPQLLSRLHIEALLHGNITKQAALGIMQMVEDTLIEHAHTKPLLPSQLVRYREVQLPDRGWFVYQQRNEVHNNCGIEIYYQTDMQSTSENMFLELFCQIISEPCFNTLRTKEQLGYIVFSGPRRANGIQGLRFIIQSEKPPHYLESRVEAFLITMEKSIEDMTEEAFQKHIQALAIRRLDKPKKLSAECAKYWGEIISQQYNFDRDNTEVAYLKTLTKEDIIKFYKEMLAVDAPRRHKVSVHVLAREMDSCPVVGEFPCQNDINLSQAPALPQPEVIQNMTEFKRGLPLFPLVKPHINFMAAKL
Starred values were filed as active, the others as inactive.

SMILES | IDE exosite inh
CCN(C[C@H]1N[C@@H](CO)[C@@H]1c1ccc(-c2cccc(C#N)c2)cc1)C(=O)COC | 2.7
O=C(c1cnccn1)N1CC(=O)N2[C@H](C1)[C@@H](c1ccc(-c3ccccc3)cc1)[C@@H]2CO | -6*
COc1ccc(CNC(=O)C[C@@H]2C=C[C@H](NC(=O)c3cccc(F)c3)[C@H](CO)O2)cc1 | 0.013
OC[C@H]1[C@@H](c2ccc(C3=CCCC3)cc2)[C@@H]2CN(Cc3ccncc3)CCCCN12 | -0.9
COCC#Cc1ccc([C@@H]2[C@H]3CN(C(=O)COC)CCCCN3[C@H]2CO)cc1 | 0.85
COCC(=O)N1CC(=O)N2[C@@H](CO)[C@@H](c3ccc(-c4ccccc4F)cc3)[C@@H]2C1 | -1.1
C[C@@H]1CN([C@@H](C)CO)C(=O)c2cc(N(C)C)ccc2O[C@@H]1CN(C)Cc1ccc(Oc2ccccc2)cc1 | -1.4
O=C(c1cnccn1)N1CC(=O)N2[C@H](CO)[C@H](c3ccc(-c4cccc(F)c4)cc3)[C@@H]2C1 | -0.31
C[C@H](CO)N1C[C@H](C)[C@H](CN(C)Cc2ccc(Oc3ccccc3)cc2)Oc2ccc(N(C)C)cc2C1=O | -4.2*
CS(=O)(=O)N1[C@H](C#N)[C@@H](c2ccccc2)[C@@H]1CO | 5.4
COC(=O)C[C@@H]1CC[C@H]2[C@@H](COc3ccc(NC(=O)c4ccc(C(F)(F)F)cc4)cc3C(=O)N2C)O1 | -0.77
COc1ccc2c3c([nH]c2c1)[C@H](CO)N(C(=O)CC1CC1)CC31CCN(Cc2ccncc2)CC1 | 0.9
Cc1cccc(-c2ccc([C@@H]3[C@H](CO)N4CCCCN(S(=O)(=O)c5cccs5)C[C@@H]34)cc2)c1 | -8*
O=C(c1ccc(F)cc1)N1CCCCN2[C@H](CO)[C@H](c3ccc(/C=C/c4ccccc4)cc3)[C@H]2C1 | -1.6
COc1cccc(-c2ccc([C@@H]3[C@@H](CO)N(C(=O)Cc4ccccc4)[C@H]3C#N)cc2)c1 | 3.6
CN(C)CC#Cc1ccc([C@H]2[C@@H](CO)N3CCCCN(S(=O)(=O)c4ccccc4)C[C@H]23)cc1 | 1.3
O=C(c1ccc(F)cc1)N1C[C@@H]2N[C@H](C1)C2c1ccc(-c2cncnc2)cc1 (stereo partly drawn) | 3.3
CC(=O)N1[C@@H](CO)[C@@H](c2ccc(C3=CCCC3)cc2)C12CN(C(=O)NC(C)C)C2 | 1.2
N#C[C@@H]1[C@H](c2ccc(-c3ccccc3F)cc2)[C@H](CO)N1C(=O)C1CCOCC1 | -0.72
O=S(=O)(c1ccc(Cl)cc1)N1[C@@H]2CNC[C@H]1C2c1ccc(-c2cccc(F)c2)cc1 (stereo partly drawn) | 2
COc1cccc(-c2ccc(C3[C@H]4CNC[C@@H]3N4C(=O)Nc3ccccc3OC)cc2)c1 (stereo partly drawn) | -3.9*
Cc1cccc(-c2ccc([C@H]3[C@H]4CN(C(=O)c5cnccn5)CC(=O)N4[C@H]3CO)cc2)c1 | -5.4*
COCC(=O)N1[C@H](CO)[C@@H]2c3ccccc3NC[C@@H]21 | -0.0043
CNC[C@@H]1OCCCC[C@@H](C)Oc2ccc(NS(=O)(=O)c3ccc(F)cc3)cc2C(=O)N([C@@H](C)CO)C[C@H]1C | 0.19
O=C(C1CCC1)N1CC(=O)N2[C@H](C1)[C@@H](c1ccc(C#Cc3cccc(F)c3)cc1)[C@@H]2CO | -1.3
SMILES | IDE exosite inh
O=C(NC1CCCC1)N[C@@H]1C=C[C@H](CC(=O)N2CCOCC2)O[C@@H]1CO | 2.4
COCC(=O)N1CCCCN2[C@H](CO)[C@H](c3ccc(-c4ccc(C)cc4)cc3)[C@H]2C1 | 0.099
C[C@H](CO)N1C[C@H](C)[C@@H](CN(C)Cc2cccnc2)OCc2ccccc2-c2ccccc2C1=O | 0.52
OC[C@@H]1[C@H](c2ccc(C#Cc3ccccc3F)cc2)[C@H]2CN(Cc3cncnc3)CCCCN12 | -9.7*
COc1cccc(-c2ccc([C@@H]3[C@H]4CN(C(=O)C5CC5)CC(=O)N4[C@H]3CO)cc2)c1 | -11*
CN(C)CC(=O)N1CCCCN2[C@H](C1)[C@H](c1ccc(/C=C/c3ccccc3)cc1)[C@@H]2CO | -7.3*
CN(C)CC(=O)N1[C@@H](CO)[C@@H](c2ccccc2)C12CN(Cc1cccnc1)C2 | 0.58
Cc1ccc(S(=O)(=O)N2C[C@@H]3N[C@H](C2)C3c2ccc(/C=C/c3ccccc3)cc2)cc1 (stereo partly drawn) | 4.2
O=C(C1CCCCC1)N1C[C@@H]2N[C@H](C1)C2c1ccc(-c2ccccc2F)cc1 (stereo partly drawn) | 0.62
COc1cccc(-c2ccc([C@H]3[C@@H](CO)N(C(=O)c4ccccn4)[C@H]3C#N)cc2)c1 | -5.9*
CS(=O)(=O)Nc1ccc2c(c1)[C@@H]1C[C@@H](CC(=O)NCc3cc(F)ccc3F)O[C@@H](CO)[C@@H]1O2 | -0.99
COc1cccc(CNC(=O)C[C@@H]2CC[C@H]3[C@H](COc4ccc(NS(=O)(=O)c5ccccc5F)cc4C(=O)N3C)O2)c1 | -0.15
COc1ccccc1-c1ccc([C@H]2[C@@H](CO)N3CCCCN(C(=O)c4cccnc4)C[C@@H]23)cc1 | 0.24
Cc1ccc(-c2ccc([C@@H]3[C@H]4CN(C(=O)c5ccc(F)cc5)CCCCN4[C@H]3CO)cc2)cc1 | 0.33
COc1ccccc1C#Cc1ccc([C@H]2[C@H](C#N)N(C(=O)C3CCC3)[C@H]2CO)cc1 | -8.1*
Cc1ccccc1S(=O)(=O)N1CCCCN2[C@@H](CO)[C@H](c3ccc(-c4cccnc4)cc3)[C@@H]2C1 | 2.3
COc1ccc(NC(=O)N2CCCCN3[C@H](CO)[C@H](c4ccc(C#CCC(C)C)cc4)[C@@H]3C2)cc1 | 3.5
O=C(C[C@@H]1CC[C@H](NC(=O)c2ccc3c(c2)OCO3)[C@H](CO)O1)NCc1ccc(Oc2ccccc2)cc1 | 2.9
Cn1cnc(S(=O)(=O)N[C@H]2CC[C@@H](CC(=O)NCC3CCCCC3)O[C@H]2CO)c1 | 1.1
COc1ccc(-c2ccc(C3[C@H]4CNC[C@@H]3N4C(=O)NC3CCCC3)cc2)cc1 (stereo partly drawn) | 3
COc1ccc(NC(=O)N2C[C@H]3[C@@H](c4ccccc42)[C@H](CO)N3Cc2ccccn2)cc1 | 2.2
O=C(C[C@H]1C=C[C@H](NC(=O)Nc2ccccc2F)[C@H](CO)O1)NCc1ccc(-c2ccccc2)cc1 | 1.7
O=C(CN1CCOCC1)N1CCCCN2[C@H](CO)[C@@H](c3ccc(-c4ccccc4F)cc3)[C@H]2C1 | 1.6
O=C(c1cnccn1)N1CC(=O)N2[C@H](CO)[C@H](c3ccc(C#CCC4CCCC4)cc3)[C@@H]2C1 | 4.3
C[C@@H]1CN([C@@H](C)CO)C(=O)c2ccccc2-c2ccccc2CO[C@@H]1CN(C)C(=O)NC1CCCCC1 | -0.57
SMILES | IDE exosite inh
CCS(=O)(=O)N1CCCCN2[C@H](CO)[C@@H](c3ccc(-c4ccccc4C)cc3)[C@@H]2C1 | -18*
COCC(=O)N1CCCCN2[C@@H](CO)[C@@H](c3ccc(-c4cccc(C)c4)cc3)[C@@H]2C1 | -6.7*
C[C@H]1CN([C@@H](C)CO)C(=O)c2ccccc2-c2ccccc2CO[C@H]1CN(C)S(=O)(=O)c1ccc([N+](=O)[O-])cc1 | 1.3
O=C(C[C@H]1CC[C@H](NC(=O)c2cccnc2)[C@H](CO)O1)NCc1ccc(Cl)c(Cl)c1 | 1.2
COc1cccc(S(=O)(=O)N2CCCCN3[C@H](CO)[C@@H](c4ccc(-c5ccccc5)cc4)[C@H]3C2)c1 | 2.5
Cc1ccccc1S(=O)(=O)N1CCCCN2[C@H](C1)[C@@H](c1ccc(-c3cccnc3)cc1)[C@@H]2CO | -3*
CCCC#Cc1ccc([C@@H]2[C@@H](CO)N3CCCCN(C(=O)NC4CCCC4)C[C@@H]23)cc1 | 1.3
O=S(=O)(c1ccccc1F)N1CCCCN2[C@H](CO)[C@H](c3ccc(-c4ccccc4)cc3)[C@H]2C1 | 1.9
O=C(c1cccnc1)N1CCCCN2[C@H](C1)[C@H](c1ccc(C#Cc3cccnc3)cc1)[C@@H]2CO | -1.5
CCNC[C@H]1[C@@H](c2ccc(C3=CCCC3)cc2)[C@@H](CO)N1C(=O)C1CCCC1 | 0.72
COc1ccc([C@H]2C/C=C\C[C@@H](c3ccc4c(c3)OCO4)NC(=O)[C@@H](c3ccccc3)CC(=O)N2)c(OC)c1 | -0.25
